# Screening results from PubChem.
# Many of the other results were omitted from the sample, so hits are more common in it than they were.
# DT40 TDP1 CPT: qHTS for Inhibitors of human tyrosyl-DNA phosphodiesterase 1 (TDP1): qHTS in cells in presence of CPT | chicken DT40 Tdp1-/-;hTDP1 cells + 20 nM CPT, ATP luminescence, 48 h | 420,000 compounds, 12% hits | AID 686979, 2013 | Potency, µM (highest dose often 46.2 µM), for the others: at the highest dose activity change, negative = growth inhibition, usual class: inhibitors; also: potency is read from the fitted curve at half-maximal effect; nearly all actives have a fitted effect of over 55% in size
#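 Cell growth measured by CellTiter-Glo luminescence after a minimum 48 h, 37 C compound exposure with 20 nM CPT in Tdp1-knockout DT40 cells stably expressing hTDP1, seeded 400/well; qHTS titration format.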
# HT1080 IDH1KD tx: qHTS for induction of synthetic lethality in tumor cells producing 2HG: qHTS for the HT-1080-IDH1KD cell line | HT-1080 IDH1 knockdown viability, ATP luminescence, 48 h | Potency, µM (series often up to 46.1 µM), for the others: top-dose activity, negative = toxicity, hits mostly cytotoxic | AID 686971, 2013 | 360,000 compounds, 2% hits;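 also: potency is read from the fitted curve at half-maximal effect; 0% = DMSO wells and -100% = cell-free medium wells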
#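 Viability of IDH1-knockdown HT-1080 fibrosarcoma cells was assessed by CellTiter-Glo after 48 h at 37 °C with titrated compound; concentration-effect curves were classified by fit quality and response size.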
# IL-1B inflam inh: qHTS for Inhibitors of Inflammasome Signaling: IL-1-beta AlphaLISA Primary Screen | THP-1 LPS/ATP IL-1B secretion, AlphaLISA, 16 h; hits give low values | activity change, % at 57.5 µM | 360,000 compounds, 4.7% hits; in the data active = activity change below about -50%; inconclusive = mostly about -30% to -49%
#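 THP-1 cells pretreated 1 hr with compounds (up to 57.5 uM final), then stimulated with LPS (250 ng/mL final) plus ATP (1.25 mM final); secreted IL-1B measured by AlphaLISA after 16 hr, decreased signal indicating inhibition.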
# ALOX12 inh: Primary qHTS assay for inhibitors of human arachidonate 12S-lipoxygenase (ALOX12): Round 2; Polyunsaturated fatty acid lipoxygenase ALOX12 (Homo sapiens), P18054; purified 12hLO, xylenol orange hydroperoxide absorbance; Potency, µM (titrated, usually from 108 µM), without a hit: top-dose activity change, negative = inhibition, most hits filed as inhibitors; 580,000 compounds, 1.1% hits; AID 1671190, 2021; also: potency is read from the fitted curve at half-maximal effect
# Target sequence (P18054 whole entry, looked up): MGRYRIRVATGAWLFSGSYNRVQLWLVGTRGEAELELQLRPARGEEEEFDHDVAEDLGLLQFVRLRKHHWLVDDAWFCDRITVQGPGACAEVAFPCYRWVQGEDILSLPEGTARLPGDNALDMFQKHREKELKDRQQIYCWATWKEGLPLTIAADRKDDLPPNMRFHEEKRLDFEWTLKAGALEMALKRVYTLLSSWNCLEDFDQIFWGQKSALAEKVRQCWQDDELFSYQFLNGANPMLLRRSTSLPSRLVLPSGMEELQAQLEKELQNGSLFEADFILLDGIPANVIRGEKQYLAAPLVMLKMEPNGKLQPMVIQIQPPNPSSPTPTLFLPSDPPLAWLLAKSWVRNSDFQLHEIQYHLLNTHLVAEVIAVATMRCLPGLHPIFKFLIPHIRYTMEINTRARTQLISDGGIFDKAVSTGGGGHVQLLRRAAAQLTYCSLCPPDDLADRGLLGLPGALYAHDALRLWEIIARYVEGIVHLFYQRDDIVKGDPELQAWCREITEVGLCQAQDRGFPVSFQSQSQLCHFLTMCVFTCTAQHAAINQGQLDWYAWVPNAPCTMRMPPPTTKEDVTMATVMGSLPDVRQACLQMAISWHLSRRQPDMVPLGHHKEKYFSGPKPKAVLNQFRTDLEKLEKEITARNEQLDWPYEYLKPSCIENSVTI
#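 Hydroperoxide product was detected by ferrous iron/xylenol orange as the 573 to 405 nm absorbance ratio. Arachidonic acid at 40 uM (final) was turned over for 30 min at room temperature by 150 nM human 12hLO, pH 7.0 Hepes buffer, after 15 min compound preincubation.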
# DT40 TDP1 no CPT: qHTS for Inhibitors of human tyrosyl-DNA phosphodiesterase 1 (TDP1): qHTS in cells in absence of CPT; 420,000 compounds, 15% hits; Potency, µM (top dose mostly 46.2 µM), without a hit: top-dose activity change, negative = growth inhibition, actives largely listed as inhibitors; AID 686978, 2013; DT40 Tdp1-/- hTDP1 cells, no CPT, ATP luminescence, 48 h; also: potency is read from the fitted curve at half-maximal effect; nearly all actives have a fitted effect of over 55% in size
#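 Compound effects on proliferation are scored in DT40 Tdp1-/-;hTDP1 cells in the absence of CPT. ATP levels (CellTiter-Glo luminescence) are recorded after a ≥48 hr, 37 °C incubation.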
# HT1080-NT tox: qHTS for induction of synthetic lethality in tumor cells producing 2HG: qHTS for the HT-1080-NT fibrosarcoma cell line; HT-1080-NT fibrosarcoma viability, CellTiter-Glo ATP luminescence, 48 h; Potency, µM (doses to about 46.1 µM), for inactives: at the top dose activity, negative = less viability, most hits filed as cytotoxic; 360,000 compounds, 1.6% hits; AID 686970, 2013;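 also: NT is the 2HG producing partner of a matched IDH1 knockdown line; potency is read from the fitted curve at half-maximal effect; 0% = DMSO-treated cells and -100% = media-only wells without cells; nearly all actives have a fitted effect of over 55% in size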
#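 Viability by CellTiter-Glo luminescence after 48 h compound exposure at 37C of HT-1080-NT cells (750/well, RPMI, 5% FBS). % activity scaled between DMSO wells and medium-only wells, then curve-fitted and categorized by curve class.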
# An asterisk follows results filed as active; ? = inconclusive; . = no result given; [ ] = another dose, or the depositor's remark. Unless noted, calls follow the shape of the dose curve; as a rule, active = well fitted curve in the direction sought with a large enough effect; inconclusive = small, poorly fitted or top-dose-only effect, or another doubt; inactive = no such curve, though single readings can be large; an effect the other way counts as inactive or inconclusive. Unless noted, % is scaled to controls: 0 for no effect and ±100 for the full control effect.
SMILES,DT40 TDP1 CPT,HT1080 IDH1KD tx,IL-1B inflam inh,ALOX12 inh,DT40 TDP1 no CPT,HT1080-NT tox
Cc1ccc(CN(CC(=O)NC(N)=O)C2CC2)cc1,.,.,.,-1%,.,.
Cc1ccc(-c2cc(C(=O)N3CCOCC3)c3ccccc3n2)cc1,3%,-9%,16,0%,-11%,-19%
CCOc1nc(N=C(N)N)nc2c(C)cccc12,16µM*,-20%,-12,0%,23µM*,-14%
Cc1cc2n(CC(O)COc3ccc(-c4ccccc4)cc3)c(=O)c3ccccc3n2n1 (configuration not stated),.,.,.,10%,.,.
N#CCn1nc2n(c1=O)CCN(C(=O)NCCc1ccccc1)CC2,.,.,.,43%,.,.
COc1cccc(OCc2cc(C(=O)N3CCC(c4ccncc4)CC3)no2)c1,15µM*,?,-20,11%,8.2µM*,?
O=C(NCCCN1CCC(Cc2ccccc2)CC1)c1ccc(CS(=O)c2ccccc2Cl)o1 (configuration not stated),23µM*,-24%,-23,?,21µM*,?
CC(=O)Oc1cc(O)c2c(=O)c(OC(C)=O)c(-c3ccc(OC(C)=O)c(OC(C)=O)c3)oc2c1,?,-7%,63,.,21µM*,-6%
CCCc1c(C(=O)N/N=C(\C)c2cc(C)sc2C)nnn1-c1nonc1N,?,-4%,-19,23%,18µM*,-2%
Cc1nc(-c2c3n(c(=O)n(Cc4cccc(Cl)c4)c2=O)CCCCC3)no1,.,.,.,19%,.,.
CC(=O)N1c2ccc(S(=O)(=O)N3CCCC(C(=O)Nc4ccc(C)cc4)C3)cc2CC1C (configuration not stated),.,.,.,20%,.,.
CCOC(=O)c1ccc(CN2CCCC(C)(C(=O)NCCOC)C2)cc1 (configuration not stated),?,0%,22,8%,?,22%
CCOC(=O)c1cc(-c2ccc(F)cc2)n(CCC(=O)NCCc2ccc(C)cc2)c1C,?,.,.,?,21µM*,.
Cc1cccc(C(=O)Nc2c(C(=O)NCc3ccc(Cl)cc3)sc3nc(C)cc(C)c23)c1,16µM*,.,.,-16%,26µM*,.
CCn1c(=O)n(CC)c2cc(N3CCCC3)c(NC(=O)c3ccccc3)cc21,21µM*,-16%,?,6%,9.2µM*,-8%
COc1cc(/C=C(/C#N)C(=O)OC(C)C)cc(Cl)c1O,.,.,.,20µM*,.,.
CCOC(=O)CCNC(=O)N1c2ccccc2CC1c1nc(C2CC2)no1 (configuration not stated),.,.,.,68%,.,.
COc1ccccc1Oc1c(C)oc2cc(OC(=O)C(C)(C)C)ccc2c1=O,.,.,.,-23%,.,.
CCOC(=O)c1ccc(NC(=O)COc2ccc(CNCCO)cc2OCC)cc1,7%,?,-102*,-8%,-8%,?
O=C(NCCc1noc(C2CC2)n1)c1ccoc1,.,.,.,3%,.,.
COc1ccccc1NC(=O)c1cc2c(=O)n(C)c3ccccc3c2n1C,?,-1%,?,-12%,15µM*,11%
c1ccc(Cn2ncc3c2CCCC3NCc2ccccn2)cc1 (configuration not stated),.,.,.,48%,.,.
CCCOc1ccccc1C1CC(=O)Nc2cc3c(cc21)OCCO3 (configuration not stated),0.73µM*,1.5µM*,14,.,0.65µM*,1.3µM*
Cn1c(-c2ccc(F)cc2)cnc1SCC(=O)N1CCCCC1,-24%,9%,-6,0%,-18%,15%
Cc1nc(-n2nc(C)c(Cc3ccc4c(c3)OCO4)c2C)sc1C(=O)Nc1cccc(Cl)c1,?,.,.,-16%,16µM*,.
SMILES,DT40 TDP1 CPT,HT1080 IDH1KD tx,IL-1B inflam inh,ALOX12 inh,DT40 TDP1 no CPT,HT1080-NT tox
Cc1ccccc1/C=N/n1c(-c2cc(-c3ccccc3)n[nH]2)n[nH]c1=S,?,-3%,1,-10%,16µM*,-2%
Cc1cc(NS(=O)(=O)c2ccc(NC(=S)NC(=O)c3ccc(Br)cc3)cc2)no1,-15%,-3%,17,10µM*,-15%,-1%
CCN1CCN(CC(O)COc2cccc(OC)c2)CC1 (configuration not stated),6%,13%,20,?,5%,16%
COc1ccc(Cc2nc3ccc(C(=O)N4CCCCC4CO)cc3o2)cc1OC (configuration not stated),?,-12%,9,1%,21µM*,3%
COc1ccc(Nc2nc(NCc3cccs3)nc3ccsc23)cc1OC,26µM*,?,-87*,?,18µM*,?
Cc1noc(C)c1COc1ccc(C(=O)Nc2ccccc2)cc1,-17%,-16%,5,6%,-17%,0%
CCC(C)[C@H]1COCCS(=O)(=O)N1Cc1ccc(Br)cc1 (some centres not stated),18µM*,22%,-3,3%,16µM*,-1%
COc1ccc(-c2nc(Cn3c(SCc4ccc(C)cc4)nc4cccnc43)c(C)o2)cc1OC,5.2µM*,.,.,3%,?,.
O=C(N/N=C/c1cccc(NC(=O)c2ccc(Cl)cc2)c1)c1cccc(O)c1,?,?,12,-2%,13µM*,?
CCOC(=O)c1cc(S(=O)(=O)N2CCN(c3ccc(C(C)=O)cc3)CC2)[nH]n1,18µM*,.,.,?,16µM*,.
CC(O)CNc1nc2c(c(=O)n(C)c(=O)n2C)n1Cc1ccccc1Br (configuration not stated),.,.,.,33%,.,.
CCN(CC)Cc1c(O)ccc2c1O/C(=C\C=C\c1ccccc1)C2=O,?,?,-14,?,18µM*,?
CC(C)Cc1cc(C(=O)Nc2sc3c(c2C#N)CCCC3)no1,-16%,7%,-2,3%,-11%,5%
CC(C)N(C(=O)COC(=O)c1cccc(S(=O)(=O)N2CC3(C)CC2CC(C)(C)C3)c1)C(C)C (configuration not stated),23µM*,-18%,-17,-41%,?,-1%
O=C1c2cc(N3CCOCC3)nc(-c3ccccc3Oc3ccccc3)c2CN1C1COC1,.,.,.,-2%,.,.
